Source: PubChem BioAssay
Several values for one entry are separate records, joined by “and”; a condition that tells them apart may be missing. Equal values may be shown once. Activity calls are given as the source filed them.

Experiments:
[1] = small molecules captured by biotinylated probe aFSTL3 – biochemical, small-molecule microarray, fluorescence 635/667, stem cell growth factor project, primary screen (AID 1064); conditions: higher = more signal;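 further: measures binding of the biotinylated anti-FSTL3 antibody to printed compounds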
[2] = binders from COS7 lysate, DM2A8 probe, primary screen, torsin A project, cell lysate, small-molecule microarray, fluorescence 635/667 (AID 1065); conditions: higher = more signal, COS7 lysate expressing mutant human TOR1A
[3] = small molecules captured by biotinylated probe aFGF2 – biochemical, small-molecule microarray, fluorescence 635/667, stem cell growth factor project, primary screen (AID 1067); conditions: higher = more signal;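 further: measures binding of biotinylated aFGF2 protein to printed compounds on slides; z-score merges feature fluorescence and signal-to-noise across triplicate slides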
[4] = small molecules captured by biotinylated probe aFGF10 – biochemical, small-molecule microarray, fluorescence 635/667, stem cell growth factor project, primary screen (AID 1071); conditions: higher = more signal;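 further: score merges 667 nm spot intensity and signal to noise from triplicate slides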
[5] = molecular target: Neurogenic locus notch homolog protein 2 (Homo sapiens) (UniProt Q04721); experiment: small molecules binding Notch2 protein – biochemical, small-molecule microarray, 635 nm fluorescence, stem cell growth factors, primary screen (AID 1073); conditions: higher = more signal
Chain of Neurogenic locus notch homolog protein 2 (Homo sapiens) (Q04721 whole entry, looked up, canonical isoform): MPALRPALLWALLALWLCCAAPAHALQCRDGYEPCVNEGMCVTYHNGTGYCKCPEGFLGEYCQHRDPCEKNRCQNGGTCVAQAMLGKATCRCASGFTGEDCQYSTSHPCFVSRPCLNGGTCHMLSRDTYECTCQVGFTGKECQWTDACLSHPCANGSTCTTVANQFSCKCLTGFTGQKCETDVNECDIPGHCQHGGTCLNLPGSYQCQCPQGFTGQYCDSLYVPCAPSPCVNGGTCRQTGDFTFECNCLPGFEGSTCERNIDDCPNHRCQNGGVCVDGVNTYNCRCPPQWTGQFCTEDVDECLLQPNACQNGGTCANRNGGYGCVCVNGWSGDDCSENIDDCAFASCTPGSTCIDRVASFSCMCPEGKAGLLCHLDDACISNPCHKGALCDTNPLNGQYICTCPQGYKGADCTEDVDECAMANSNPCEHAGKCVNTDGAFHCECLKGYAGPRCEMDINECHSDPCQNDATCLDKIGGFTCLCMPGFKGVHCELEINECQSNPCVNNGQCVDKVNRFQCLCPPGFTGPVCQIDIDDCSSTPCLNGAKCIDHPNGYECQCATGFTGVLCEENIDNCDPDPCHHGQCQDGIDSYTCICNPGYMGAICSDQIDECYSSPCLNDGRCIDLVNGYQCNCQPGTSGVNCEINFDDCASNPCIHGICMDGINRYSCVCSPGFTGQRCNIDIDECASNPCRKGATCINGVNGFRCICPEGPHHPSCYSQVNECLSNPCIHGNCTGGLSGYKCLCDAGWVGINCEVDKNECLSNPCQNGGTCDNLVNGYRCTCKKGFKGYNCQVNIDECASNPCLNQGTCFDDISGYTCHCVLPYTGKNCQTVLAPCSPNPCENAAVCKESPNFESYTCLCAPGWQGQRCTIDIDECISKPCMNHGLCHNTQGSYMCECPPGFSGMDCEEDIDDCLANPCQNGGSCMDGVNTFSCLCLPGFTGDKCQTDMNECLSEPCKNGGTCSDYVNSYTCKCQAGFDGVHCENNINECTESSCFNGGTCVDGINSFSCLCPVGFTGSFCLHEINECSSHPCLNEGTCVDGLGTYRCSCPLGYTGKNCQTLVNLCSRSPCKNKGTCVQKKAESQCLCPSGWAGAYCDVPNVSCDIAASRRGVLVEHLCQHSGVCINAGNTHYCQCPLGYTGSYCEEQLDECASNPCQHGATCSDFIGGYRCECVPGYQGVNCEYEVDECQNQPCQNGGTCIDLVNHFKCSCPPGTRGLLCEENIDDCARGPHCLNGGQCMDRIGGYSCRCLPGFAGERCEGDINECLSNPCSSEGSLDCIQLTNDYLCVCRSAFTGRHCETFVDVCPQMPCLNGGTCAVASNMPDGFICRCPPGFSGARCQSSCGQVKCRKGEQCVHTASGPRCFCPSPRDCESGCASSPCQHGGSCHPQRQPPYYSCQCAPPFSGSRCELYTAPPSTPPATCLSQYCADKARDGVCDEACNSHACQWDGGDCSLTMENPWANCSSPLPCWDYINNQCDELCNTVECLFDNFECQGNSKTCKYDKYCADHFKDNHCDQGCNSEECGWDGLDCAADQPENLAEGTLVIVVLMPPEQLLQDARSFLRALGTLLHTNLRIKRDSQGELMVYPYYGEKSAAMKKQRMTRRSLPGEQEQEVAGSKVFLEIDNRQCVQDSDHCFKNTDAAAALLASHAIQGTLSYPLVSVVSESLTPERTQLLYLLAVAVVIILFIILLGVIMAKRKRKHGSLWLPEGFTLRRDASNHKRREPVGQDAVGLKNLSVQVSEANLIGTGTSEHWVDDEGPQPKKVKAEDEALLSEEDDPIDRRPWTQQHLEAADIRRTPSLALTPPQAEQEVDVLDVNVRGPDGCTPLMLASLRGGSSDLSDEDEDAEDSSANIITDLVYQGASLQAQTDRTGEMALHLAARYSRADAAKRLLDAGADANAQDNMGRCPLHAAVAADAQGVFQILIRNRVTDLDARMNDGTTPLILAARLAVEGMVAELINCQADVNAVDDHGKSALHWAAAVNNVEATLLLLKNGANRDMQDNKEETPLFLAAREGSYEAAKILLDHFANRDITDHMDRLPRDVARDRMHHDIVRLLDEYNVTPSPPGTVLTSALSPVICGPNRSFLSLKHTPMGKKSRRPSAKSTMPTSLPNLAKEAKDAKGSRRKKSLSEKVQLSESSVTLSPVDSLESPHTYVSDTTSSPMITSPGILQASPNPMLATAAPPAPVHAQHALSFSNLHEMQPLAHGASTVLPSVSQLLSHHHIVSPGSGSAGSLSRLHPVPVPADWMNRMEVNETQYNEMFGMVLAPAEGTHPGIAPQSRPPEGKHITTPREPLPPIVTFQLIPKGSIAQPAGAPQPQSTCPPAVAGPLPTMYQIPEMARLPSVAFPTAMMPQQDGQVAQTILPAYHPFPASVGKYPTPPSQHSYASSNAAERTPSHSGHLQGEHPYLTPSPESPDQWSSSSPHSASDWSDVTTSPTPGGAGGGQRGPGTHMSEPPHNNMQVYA

[6] = molecular target: Pro-neuregulin-1, membrane-bound isoform (Homo sapiens) (UniProt Q02297); experiment: small molecules binding neuregulin-1 protein – biochemical, small-molecule microarray, fluorescence 635/667, psychiatric disease protein project, primary screen (AID 1075); conditions: NRG1 binding, 635 nm fluorescence, higher = more signal;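 further: score combines 667 nm spot fluorescence with signal to noise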
Chain of Pro-neuregulin-1, membrane-bound isoform (Homo sapiens) (Q02297 whole entry, looked up, the tested form may be a part, canonical isoform): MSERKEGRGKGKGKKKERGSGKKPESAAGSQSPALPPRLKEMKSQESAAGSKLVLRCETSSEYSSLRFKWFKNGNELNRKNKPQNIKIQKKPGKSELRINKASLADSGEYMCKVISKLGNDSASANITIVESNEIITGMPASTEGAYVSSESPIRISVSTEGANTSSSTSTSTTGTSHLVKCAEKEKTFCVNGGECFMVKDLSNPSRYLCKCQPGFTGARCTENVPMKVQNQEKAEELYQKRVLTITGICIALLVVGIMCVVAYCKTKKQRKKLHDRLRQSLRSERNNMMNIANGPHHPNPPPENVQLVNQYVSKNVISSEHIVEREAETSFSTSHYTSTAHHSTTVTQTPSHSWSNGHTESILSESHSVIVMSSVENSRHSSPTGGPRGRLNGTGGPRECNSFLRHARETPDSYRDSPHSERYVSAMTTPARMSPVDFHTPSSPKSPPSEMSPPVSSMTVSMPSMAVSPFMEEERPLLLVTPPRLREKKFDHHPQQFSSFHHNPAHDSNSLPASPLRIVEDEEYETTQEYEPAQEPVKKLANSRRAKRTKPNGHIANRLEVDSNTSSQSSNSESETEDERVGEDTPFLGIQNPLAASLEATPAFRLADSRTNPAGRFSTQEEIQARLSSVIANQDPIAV

[7] = tested on: Neuregulin-1 EGF-like domain; experiment: small molecules binding NRG1 EGF domain – biochemical, small-molecule microarray, 635 nm fluorescence, primary screen (AID 1081); conditions: higher = more signal;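 further: binding of the protein to compounds printed on small-molecule microarray slides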
[8] = FRG1 expression reporter modulators in myotubes – cell-based, C2C12 myotubes, firefly/Renilla luciferase, luminescence, FRG1 inhibition for FSHD, primary screen (AID 1084); conditions: FRG1 promoter luciferase, higher = more signal, called active from +8 up or from −8 down
[9] = small molecules captured by biotinylated probe aFST – biochemical, small-molecule microarray, fluorescence 635/667, stem cell growth factor project, primary screen (AID 1086); conditions: higher = more signal;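 further: score merges 667 nm fluorescence with signal-to-noise of each printed compound spot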
[10] = binders of probe aHhip on microarray, primary screen, stem cell growth factor project, biochemical, small-molecule microarray, fluorescence 635/667 (AID 1087); conditions: higher = more signal;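 further: score merges spot fluorescence at 667nm with spot signal to noise ratio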

Structure (SMILES) | composite z-score [1] | composite z-score [2] | composite z-score [3] | composite z-score [4] | composite z-score [5] | composite z-score [6] | composite z-score [7] | z-score [8] | composite z-score [9] | composite z-score [10]
CC(=O)OC[C@H]1O[C@H](C#CC(C)(C)C)C=C[C@@H]1OC(C)=O | -0.358 | -0.159 | -0.126 | 0.039 | 1.01 | 1.38 | 1.25 | -0.259 (inactive) | 0.454 | 0.164
C=CCN(CCCC)C(=O)C(c1cccs1)N(C(=O)/C=C\C(=O)O)c1c(Cl)cccc1CO (stereo not given) | 1.46 and 0.323 | -1.19 and -0.707 | -0.288 and -0.203 | -1.27 and -1.8 | -1.97 and -1.39 | -1.26 and -0.533 | -0.751 and 0.176 | -0.165 (inactive) and -0.332 (inactive) | -1.94 and -0.684 | 0.679 and -0.409
CCCC[C@@H]1CN2[C@@H](CC[C@@H](C)[C@@H]2c2ccc(Br)cc2)C(=O)O1 | -0.519 and -0.353 | 0.191 and 0.217 | -0.111 and -0.0736 | 0.458 and 0.656 | 0.333 and 0.493 | 0.48 and 0.847 | 0.602 and 0.965 | 0.427 (inactive) and -0.286 (inactive) | 0.0218 and 0.0109 | -0.142 and -0.306
COC(=O)C1=C(C)N(Cc2ccccc2)[C@]23O[C@](C(=O)OC)(C(=O)N2[C@@H]1c1ccccc1)[C@H]1CCCC(=O)[C@H]13 | 0.0353 and -0.148 | 0.383 and 1.06 | -0.0333 and -0.0507 | 0.513 and 0.359 | 1.15 and 0.327 | 1.21 and -0.23 | 0.636 and -0.133 | -1.02 (inactive) and 0.357 (inactive) | 0.395 and 0.0869 | 0.186 and -0.236
C[C@@H]1CC[C@@H](C(=O)O)N[C@H]1c1ccc(-c2ccco2)cc1 | -0.462 | 0.712 | -0.0502 | 0.422 | 0.571 | 0.486 | 0.811 | 0.0786 (inactive) | 0.583 | -0.0173
C=CCN(CCCCC)C(=O)C1N(c2ccc(CCO)cc2)C(=O)C2C(C(=O)O)C3C=CC21O3 (stereo not given) | -0.152 and 0.561 | -0.875 and -0.415 | -0.154 and -0.179 | -0.808 and -0.367 | -2.12 and -2.03 | -0.638 and -0.72 | -0.465 and -0.307 | 1.51 (inactive) and 1.3 (inactive) | -0.623 and -0.681 | -0.4 and -0.175
CCN1C(=O)[C@H]2[C@H]3[C@H](O)[C@H](O)CC(=NNC(=O)OCc4ccc(OC)cc4)[C@H]3CC[C@H]2C1=O | 2.2 | 0.349 | -0.0775 | 0.284 | -0.0863 | -0.116 | -0.222 | -0.0988 (inactive) | 1.03 | -0.0482
COc1ccc(O[C@H]2C=C[C@@H](c3ccccc3)O[C@@H]2COC(=O)CCC(C)=NO[C@H](C)c2cn([C@H](CO)Cc3ccccc3)nn2)cc1 | -0.647 and -0.694 | 0.535 and 0.365 | -0.0682 and -0.171 | 0.241 and 0.038 | 0.203 and 0.35 | 0.338 and 0.692 | -0.0177 and 0.384 | 1.61 (inactive) and 1.46 (inactive) | 0.0869 and -0.364 | -0.0196 and 0.201
C=C[C@H](OC)[C@@H](O)c1ccc(O)c(F)c1 | 1.25 and 1.29 | -0.903 and -2.05 | -0.116 and -0.247 | -0.458 and -0.0501 | -2.17 and -1.38 | -0.527 and -1.01 | -0.0988 and 0.736 | 0.537 (inactive) and -0.0808 (inactive) | -1.08 and -1.54 | -0.213 and -0.314
CC(CO)N1C(=O)[C@@H]2C3C(=O)OCCC=C[C@H]3OC23C=CCN(Cn2nnc4ccccc42)C(=O)[C@@H]13 (stereo not given in full) | 0.634 and 0.0762 | -1.37 and 0.709 | -0.187 and -0.0234 | 0.0583 and 0.509 | -1.7 and -0.0585 | 1.32 and 1.91 | 1.5 and 1.48 | -0.191 (inactive) and 0.519 (inactive) | -0.545 and -0.255 | -0.137 and -0.228
C=CCN(C(=O)C(c1cccs1)N(CCOCCO)C(=O)/C=C\C(=O)O)C(C)(C)C (stereo not given) | 0.982 and 1.01 | -0.718 and -0.131 | -0.228 and -0.192 | -0.708 and -0.376 | -1.28 and -1.44 | -0.395 and -0.988 | 0.484 and 0.745 | -0.0773 (inactive) and -0.143 (inactive) | -0.78 and -1.06 | -0.277 and -0.169
CCCC[C@@H]1CN2[C@H](c3ccc(Br)cc3)[C@@H](C)CC[C@H]2C(=O)O1 | -0.419 and -0.254 | -0.309 and 0.41 | -0.129 and -0.103 | -0.0574 and -0.132 | -0.118 and -0.134 | 0.0412 and -0.139 | -0.246 and -0.605 | -1.09 (inactive) and 0.204 (inactive) | -0.0739 and -0.0224 | 0.0264 and -0.0237
CC(CO)N1C(=O)[C@@H]2C3C(=O)OCCC=C[C@H]3OC23C=CCN(CCN2CCOCC2)C(=O)[C@@H]13 (stereo not given in full) | -0.316 and 0.246 | -1.28 and 0.759 | -0.166 and -0.085 | -0.376 and -0.591 | -0.0931 and 0.0406 | -0.256 and 1.91 | 0.678 and 0.666 | 0.12 (inactive) and 0.497 (inactive) | 0.106 and 0.0417 | -0.399 and -0.119
CCN1C(=O)[C@H]2[C@H]3[C@H](O)[C@H](O)CC(=NOC)[C@@H]3CC[C@H]2C1=O | 0.206 | -0.604 | -0.1 | 0.369 | -0.422 | -0.319 | -0.817 | -0.898 (inactive) | -0.221 | 0.0024
CCOC(=O)[C@@H]1CC2O[C@]23C[C@@H]1C(=O)N1CCC[C@@H]1[C@H]3O[Si](C)(C)C(C)(C)C (stereo not given in full) | -0.224 and -0.287 | -0.457 and -0.0006 | -0.238 and -0.0048 | -0.235 and -0.144 | -1.08 and -0.312 | -0.737 and -0.343 | -1.07 and -0.585 | -0.304 (inactive) and 0.333 (inactive) | -0.378 and 0.223 | -0.207 and -0.231
